24 molecules from PubChem BioAssay (NCATS) can be followed below.

Assay [1] can be described thus: Cell Viability - BJ (AID 421; calls by dose curve;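 also: potency is read from the fitted curve at half-maximal effect; cells exposed to compound for 40 hours at 37 °C before readout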). As to conditions: BJ fibroblast viability, qHTS. The method in brief: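 Normal human BJ foreskin fibroblasts, 1500/well in complete medium, treated 40 hr at 37 °C. Cellular ATP by CellTiter-Glo luminescence; normalized to DMSO and 100 uM tamoxifen, AC50 from Hill fit.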
Assay [2] can be described thus: Cell Viability - MRC5 (AID 434; calls by dose curve;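 also: potency is read from the fitted curve at half-maximal effect; cells exposed to compound for 40 hours at 37 °C; potency reflects cytotoxicity seen as loss of intracellular ATP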). To be noted: MRC5 lung fibroblast viability, qHTS. The method in brief:
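AC50 values come from Hill-equation fits of intracellular ATP loss, measured by CellTiter-Glo luminescence. Normal lung fibroblasts (MRC5) had 40 hr compound treatment at 37 C, normalized between DMSO and 100 uM tamoxifen.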

The nature of assay [3]: MultiTox-Fluor Cytotoxicity Assay - LYMP1-002 - Dead Cells (AID 960).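 Also: cells exposed to compound for 16 h at 37 °C; 0% = DMSO and 100% = tetraoctylammonium bromide; nearly all actives have a fitted effect of over 60% in size.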 As to conditions: LYMP1-002 lymphoblastoid cells, dead-cell protease fluorescence; series mostly up to 46.1 µM. In short, it runs like this:
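Cells were plated, rested 5 hr, then treated with compound dilution series for 16 hr at 37 C. After adding substrate reagent and 60 min at room temperature, dead-cell protease fluorescence gave concentration-response curves fitted by the Hill equation.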

The target of assay [4] is Thyroid hormone receptor beta (Homo sapiens) (UniProt P10828). The experiment in a line: qHTS assay for small molecule antagonists of thyroid hormone receptor beta signaling (AID 588547; active = well fitted inhibition curve with a large enough effect in the signal ratio, with a control signal flat, not every such curve was filed as active; the % refers to the signal ratio;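 also: cells stimulated with 0.4 nM T3 agonist during compound exposure; % is scaled to controls: 0 for no effect and ±100 for the full control effect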). To be noted: TR-UAS-bla HEK293, beta-lactamase ratio, antagonist mode, 18 h. In short, it runs like this:
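Inhibition of T3-driven (0.4nM final) beta-lactamase reporter activity was measured over 0.59 nM to 92 uM compound after 18 h at 37 C. The cells were GripTite HEK293 TR-UAS-bla in charcoal/dextran-stripped serum, with CCF4 ratio read-out and IC50 from Hill fits.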

Assay [5] in a line: qHTS profiling for inhibitors of Plasmodium falciparum proliferation (AID 504749). Also: nearly all actives have a fitted effect of over 60% in size. Also: potency is read from the fitted curve at half-maximal effect.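 As to activity, negative = inhibition: 0% = DMSO vehicle and full inhibition = artemisinin control.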 As to conditions: P. falciparum in erythrocytes, SYBR Green DNA, 72 h, at 28.7 µM (top of the series). The method in brief:
(§1)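 SYBR Green fluorescence of parasite DNA, read after lysis and overnight dark incubation, measured growth over 72 h in erythrocyte culture at 0.3% parasitemia and 2.5% hematocrit. Data normalised to DMSO and 0.29 uM artemisinin, with plate-drift correction.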

Assay [6] deals with AS120. Described as above. As to conditions: P. falciparum in erythrocytes, SYBR Green DNA, 72 h; series mostly up to 28.7 µM. The method in brief:
as §1

Assay [7] deals with ATS189. The assay is described as above. As to conditions: P. falciparum in erythrocytes, SYBR Green DNA, 72 h; series mostly up to 28.7 µM. In short, it runs like this: as §1
Assay [8] concerns CP247. The assay is described as above. As to conditions: P. falciparum in erythrocytes, SYBR Green DNA, 72 h; series mostly up to 28.7 µM. The method in brief: as §1
Assay [9] deals with CP262. The description is as above. To be noted: P. falciparum in erythrocytes, SYBR Green DNA, 72 h; series mostly up to 28.7 µM. In short, it runs like this: as §1
For assay [10], the system named is CP266. The description is as above. To be noted: P. falciparum in erythrocytes, SYBR Green DNA, 72 h; series mostly up to 28.7 µM. The method in brief:
as §1

Assay [11] has as its system CP286. The assay is described as above. To be noted: P. falciparum in erythrocytes, SYBR Green DNA, 72 h; series mostly up to 28.7 µM. In short, it runs like this:
as §1

The test system of assay [12] is CP335. The assay is described as above. To be noted: P. falciparum in erythrocytes, SYBR Green DNA, 72 h; series mostly up to 28.7 µM. The method in brief:
as §1

Assay [13] concerns PC49. The assay is described as above. To be noted: P. falciparum in erythrocytes, SYBR Green DNA, 72 h; series mostly up to 28.7 µM. The method in brief:
as §1

For assay [14], the system named is W2. The description is as above. As to conditions: P. falciparum in erythrocytes, SYBR Green DNA, 72 h; series mostly up to 28.7 µM. In short, it runs like this:
as §1

The target of assay [15] is Cytochrome P450 1A2 (Homo sapiens) (UniProt P05177). The experiment in a line: p450-cyp1a2 (AID 410; calls by dose curve; also: potency is read from the fitted curve at half-maximal effect). To be noted: recombinant CYP1A2, luciferin-ME demethylation, luminescence; series mostly up to 57 µM. The method in brief:
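O-Demethylation of luciferin 6' methyl ether by human CYP1A2 is monitored as luciferase luminescence. Substrate sits at Km (100uM); enzyme is 20nM. Values are scaled to 57 uM furafylline as maximal inhibition.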

The target in assay [16] is 3',5'-cyclic-AMP phosphodiesterase 4B (Homo sapiens) (UniProt Q07343). The assay can be described thus: qHTS Assay for Inhibitors of PDE-IV (AID 607; active = well fitted activation curve with a large enough effect in the main read-out, with a control signal flat, not every such curve was filed as active; also: % of control where 0% means no effect). To be noted: HEK293 ACTOne CNG channel cells, membrane potential fluorescence; series mostly up to 22.9 µM. In short, it runs like this: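 HEK293 ACTOne cells with CNG channel (1000/well), endogenous PDE4; membrane potential dye, compounds up to 22.9 uM final. Fluorescence Ex 535/Em 590; RO 20-1724 (100 uM final) as reference.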
3',5'-cyclic-AMP phosphodiesterase 4B (Homo sapiens), sequence (Q07343 whole entry, looked up): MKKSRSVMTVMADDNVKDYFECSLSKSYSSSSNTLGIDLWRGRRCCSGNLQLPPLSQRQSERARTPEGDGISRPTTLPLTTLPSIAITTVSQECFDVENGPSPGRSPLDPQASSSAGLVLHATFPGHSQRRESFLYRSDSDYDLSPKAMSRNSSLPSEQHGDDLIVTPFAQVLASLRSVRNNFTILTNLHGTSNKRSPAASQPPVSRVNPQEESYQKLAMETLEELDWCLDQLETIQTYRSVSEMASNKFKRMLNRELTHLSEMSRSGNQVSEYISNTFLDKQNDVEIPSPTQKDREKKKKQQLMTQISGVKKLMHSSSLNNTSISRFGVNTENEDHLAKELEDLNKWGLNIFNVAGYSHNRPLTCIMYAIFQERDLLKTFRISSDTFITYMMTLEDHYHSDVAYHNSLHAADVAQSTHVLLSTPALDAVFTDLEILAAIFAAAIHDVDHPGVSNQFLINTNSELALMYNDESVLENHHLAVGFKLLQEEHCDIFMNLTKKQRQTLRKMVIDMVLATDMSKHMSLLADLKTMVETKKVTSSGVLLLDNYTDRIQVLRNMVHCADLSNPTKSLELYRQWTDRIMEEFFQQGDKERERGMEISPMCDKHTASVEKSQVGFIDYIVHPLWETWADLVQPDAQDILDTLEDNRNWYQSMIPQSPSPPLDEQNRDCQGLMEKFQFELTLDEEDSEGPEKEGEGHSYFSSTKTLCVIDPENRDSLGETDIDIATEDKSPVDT

Assay [17] has as its target Lysosomal acid glucosylceramidase (Homo sapiens) (UniProt P04062). The assay can be described thus: Glucocerebrosidase-p2 (AID 348; in the data active = potency below about 10 µM; also: potency is read from the fitted curve at half-maximal effect). To be noted: purified GBA, blue fluorogenic substrate, 40 min. In short, it runs like this:
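Normal human glucocerebrosidase (0.2 nM) with blue fluorogenic substrate (80 uM final) in citrate/phosphate pH 5.9 with 10mM sodium taurocholate, 0.01% tween-20; 40 min RT, NaOH/glycine stop; fluorescence Ex 365/Em 440; AC50 from a titration from 0.6 nM upwards.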

In assay [18] the target is Cytochrome P450 3A4 (Homo sapiens) (UniProt P08684). The assay can be described thus: qHTS Assay for Activators of Cytochrome P450 3A4 (AID 885). Also: nearly all actives have a fitted effect of over 65% in size. To be noted: recombinant CYP3A4, Luciferin-PPXE luminescence, 60 min; series mostly up to 57.1 µM. The method in brief: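 Human CYP3A4 dealkylates Luciferin-PPXE to luciferin, which luciferase detection converts to light. Substrate was at its KM (25uM), buffer 200mM KPO4, reaction 60 min at RT.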
Cytochrome P450 3A4 (Homo sapiens), sequence (P08684 whole entry, looked up): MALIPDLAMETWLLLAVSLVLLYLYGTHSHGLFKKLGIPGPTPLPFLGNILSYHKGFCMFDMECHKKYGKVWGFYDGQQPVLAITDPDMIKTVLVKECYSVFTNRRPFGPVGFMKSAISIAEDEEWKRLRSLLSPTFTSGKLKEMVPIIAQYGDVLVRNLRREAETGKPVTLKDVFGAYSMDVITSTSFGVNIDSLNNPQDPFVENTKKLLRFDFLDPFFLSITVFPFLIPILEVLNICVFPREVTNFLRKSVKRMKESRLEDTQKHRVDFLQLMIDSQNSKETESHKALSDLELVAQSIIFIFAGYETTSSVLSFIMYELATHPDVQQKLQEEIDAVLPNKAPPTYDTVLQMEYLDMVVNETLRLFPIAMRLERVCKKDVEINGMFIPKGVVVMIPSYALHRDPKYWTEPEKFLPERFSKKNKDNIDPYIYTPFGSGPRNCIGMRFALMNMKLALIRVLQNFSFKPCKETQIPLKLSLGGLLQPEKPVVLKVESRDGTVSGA

Assay [19] can be described thus: AP1 Signaling Pathway (AID 357; active = well fitted curve in either direction with a large enough effect, not every such curve was filed as active; also: % is scaled to controls: 0 for no effect and ±100 for the full control effect). To be noted: ME-180 AP-1-bla reporter, EGF-induced, beta-lactamase ratio, 5 h; at 7.69 µM (top of the series) unless noted. The method in brief:
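AP-1-bla ME-180 cells with beta-lactamase reporter under AP-1 response element, stimulated with EC50 EGF; compounds titrated, 5 hours at 37 degrees Celsius. CCF4 read at 460/530 nm ratio; positive and negative modulators judged by AC50.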

The nature of assay [20]: Stat Signaling Pathway (AID 446; active = well fitted curve in either direction with a large enough effect, not every such curve was filed as active;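 also: ME-180 cervical cancer cells given 40 pM IL-6 alongside compound; SIE-controlled beta-lactamase reporter measured as 460/530 nm FRET emission ratio; % is scaled to controls: 0 for no effect and ±100 for the full control effect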). To be noted: ME-180 (cervical carcinoma) SIE beta-lactamase reporter, IL-6 stimulated, 5 h; series mostly up to 7.69 µM. The method in brief:
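Normalization used AC90 stimulation (300 pM IL-6) and AC90 inhibition (125 nM pan-JAK inhibitor at 40 pM IL-6). The underlying signal is SIE-driven beta-lactamase in ME-180 cells after 5 h IL-6 exposure with compound.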

The structures appear in SMILES notation. “And” between values parts separate entries of the source, which are not always exact repeats. Identical values can stand only once. Unmarked numbers belong to inactive results. Inconclusive results are not listed. The source made the active and inactive calls. Unless noted, calls follow the shape of the dose curve; as a rule, active = well fitted curve in the direction sought with a large enough effect; inconclusive = small, poorly fitted or top-dose-only effect, or another doubt; inactive = no such curve, though single readings can be large; an effect the other way counts as inactive or inconclusive. Bridge positions count the residues as written; N and C are the ends. Square brackets hold non-standard residues; d marks the D form. Peptide text beside a SMILES is read from it. * marks the point of attachment. Octanoyl(6-Me) = CCC(C)CCCCC(=O)*; Dab = NCC[CH](N)C(=O)O

Lysosomal acid glucosylceramidase (Homo sapiens), sequence (P04062 whole entry, looked up): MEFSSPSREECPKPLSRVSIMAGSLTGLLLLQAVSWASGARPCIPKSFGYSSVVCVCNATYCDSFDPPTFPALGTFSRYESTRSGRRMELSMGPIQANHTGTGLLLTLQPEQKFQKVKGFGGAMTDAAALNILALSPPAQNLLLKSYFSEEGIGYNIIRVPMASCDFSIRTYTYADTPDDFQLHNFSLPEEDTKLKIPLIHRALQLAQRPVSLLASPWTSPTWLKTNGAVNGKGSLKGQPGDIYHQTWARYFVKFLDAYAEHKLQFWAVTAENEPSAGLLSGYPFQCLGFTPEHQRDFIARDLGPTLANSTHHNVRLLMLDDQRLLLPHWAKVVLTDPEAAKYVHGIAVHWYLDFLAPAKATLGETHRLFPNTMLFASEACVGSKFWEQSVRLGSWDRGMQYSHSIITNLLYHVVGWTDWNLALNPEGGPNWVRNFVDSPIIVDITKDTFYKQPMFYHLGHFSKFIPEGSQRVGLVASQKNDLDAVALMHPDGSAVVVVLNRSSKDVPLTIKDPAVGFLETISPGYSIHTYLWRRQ
Cytochrome P450 1A2 (Homo sapiens), sequence (P05177 whole entry, looked up): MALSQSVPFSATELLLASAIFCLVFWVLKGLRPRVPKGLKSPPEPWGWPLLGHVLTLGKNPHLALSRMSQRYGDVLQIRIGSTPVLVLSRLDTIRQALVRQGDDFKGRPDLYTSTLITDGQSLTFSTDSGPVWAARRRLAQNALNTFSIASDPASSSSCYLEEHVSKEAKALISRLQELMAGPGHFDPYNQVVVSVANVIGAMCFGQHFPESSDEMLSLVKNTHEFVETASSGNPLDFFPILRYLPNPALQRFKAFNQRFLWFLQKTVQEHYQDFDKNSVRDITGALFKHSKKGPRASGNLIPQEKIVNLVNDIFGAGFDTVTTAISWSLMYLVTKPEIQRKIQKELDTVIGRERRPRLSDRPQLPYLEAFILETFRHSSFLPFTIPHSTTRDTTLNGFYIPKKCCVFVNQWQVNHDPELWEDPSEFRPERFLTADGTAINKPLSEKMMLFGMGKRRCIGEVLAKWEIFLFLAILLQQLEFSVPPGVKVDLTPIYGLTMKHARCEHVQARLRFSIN
Thyroid hormone receptor beta (Homo sapiens), sequence (P10828 whole entry, looked up): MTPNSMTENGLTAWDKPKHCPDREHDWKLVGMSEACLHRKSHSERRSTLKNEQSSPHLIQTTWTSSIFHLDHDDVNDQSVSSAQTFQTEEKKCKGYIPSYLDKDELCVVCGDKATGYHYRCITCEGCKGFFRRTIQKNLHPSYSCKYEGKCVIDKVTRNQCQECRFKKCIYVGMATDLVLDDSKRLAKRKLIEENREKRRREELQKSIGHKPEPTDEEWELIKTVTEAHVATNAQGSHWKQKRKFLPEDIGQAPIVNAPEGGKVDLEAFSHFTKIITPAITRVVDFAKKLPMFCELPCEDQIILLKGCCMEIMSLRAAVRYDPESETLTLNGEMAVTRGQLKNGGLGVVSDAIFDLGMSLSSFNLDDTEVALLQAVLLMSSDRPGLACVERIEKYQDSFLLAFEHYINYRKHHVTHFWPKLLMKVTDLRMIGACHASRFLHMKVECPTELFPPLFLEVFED

As to `COC(=O)CCCCC(=O)OC`, in [1], the Potency is over 92 µM.

On to `Nc1ccc(S(=O)(=O)O)cc1`, for which the Potency in assay [1] and in assay [2] was over 92 µM throughout. The Potency entry in assay [3] is “inactive”.

For `CN(C)CCCCCCN(C)C`, in assay [1], the Potency is over 92 µM. For the same molecule, the activity change % (negative = inhibition) in assay [4] is 5.32%. In addition, the activity, negative = inhibition in assay [5] (parasite line A) was 13.6%; in [5] (parasite line B), -6.83%. The Potency entry in assay [6], in [7], in assay [8], in assay [9], in assay [10] and in [11] was “inactive” throughout. For the same molecule, the Potency entry in [12], in [13] and in [14] was “inactive” in each case.

`Cc1ccc([N+](=O)[O-])cc1N`: the Potency in assay [1] and in assay [2] was over 92 µM in each case. Besides, the Potency result in assay [3] was “inactive”.

In the case of `CC(C)=CCCC(C)CCO` (stereo not drawn), the Potency in [2] was over 92 µM. Also, the Potency entry in assay [3] is “inactive”. For the same molecule, the activity change % (negative = inhibition) in [4] is -8.9% and -1.71%.

In the case of `COc1c2ccoc2cc2oc(=O)ccc12`, the Potency in [15] is 0.0158 µM (active). In addition, the Potency result in assay [16] is “inactive”. For the same molecule, in assay [4], the activity change % (negative = inhibition) is 16.2%.

`c1ccccc1`: the Potency in assay [1] and in assay [2] was over 92 µM in each case.

`CCCCCCCCO`: in assay [1], the Potency is over 92 µM.

`COC(=O)c1ccc(C=O)cc1`: the Potency in assay [1] was over 92 µM.

Turning to `CCC(C)CCCCC(=O)NC(CCN)C(=O)NC(C(=O)NC(CCN)C(=O)NC1CCNC(=O)C(C(C)O)NC(=O)C(CCN)NC(=O)C(CCN)NC(=O)C(CC(C)C)NC(=O)C(Cc2ccccc2)NC(=O)C(CCN)NC1=O)C(C)O` (stereo not drawn) ({Octanoyl(6-Me)}-[Dab]T[Dab][Dab][Dab]FL[Dab][Dab]T; lactam 4-C; configuration not given here), in [5] (parasite line B), the activity, negative = inhibition is 12%. Moreover, the Potency entry in assay [6], in [7], in assay [8], in assay [9], in assay [10] and in assay [11] was “inactive” throughout. Further, the Potency entry in assay [12], in [13] and in assay [14] was “inactive” each time.

Take `Cc1cccc([N+](=O)[O-])c1C`: the Potency in assay [2] was over 92 µM.

As to `CC(=O)OC/C=C(\C)CCC=C(C)C`, the Potency in assay [1] and in assay [2] was over 92 µM in each case. Further, the activity change % (negative = inhibition) in assay [4] was 10.6%.

Consider `O=[N+]([O-])c1cccc(Cl)c1Cl`, for which the Potency in [2] was over 92 µM.

Take `C=Cc1ccccc1Cl`: the Potency in assay [1] is over 92 µM.

In the case of `c1ccc2c(c1)[nH]c1ccccc12`, the activity change % (negative = inhibition) in assay [4] was 1.02% and -10.3%.

In the case of `S=C1NC=NC2N=CNC12` (stereo not drawn), the activity, negative = inhibition is -17.9% in assay [5] (parasite line A) and -14.3% in assay [5] (parasite line B). The Potency result in assay [6], in assay [7], in assay [8], in [9], in assay [11] and in assay [12] was “inactive” each time. Further, the Potency entry in [13] and in assay [14] was “inactive” throughout. In addition, in assay [10], the Potency is 10.7 µM (active).

Consider `COc1ccc2[nH]cc(CCNc3ncnc4ccc(-c5cccc(C#N)c5)cc34)c2c1`, for which the Potency was over 11.4 µM in [17] and 2.51 µM (active) in assay [15]. Further, the outcome in assay [18] was inactive.

In the case of `CCCCCCCCCCCCCCC1CO1` (stereo not drawn), the Potency in assay [2] was over 92 µM. Moreover, the activity change % (negative = inhibition) in assay [4] is 8.79%.

Turning to `Clc1cc(Cl)c(Cl)cc1Cl`, the Potency in assay [2] was over 92 µM. The Potency result in assay [3] was “inactive”. Moreover, the activity change % (negative = inhibition) in [4] is 5.68% and 7.52%.

With `CN(C)C=O`, the Potency in assay [2] was over 92 µM. Also, in assay [3], the Potency result is “inactive”. Besides, in [4], the activity change % (negative = inhibition) is -4.62% and -13.9% and 12%.

Turning to `Cc1noc(C)c1-c1nc(N2CCN(C)CC2)c2ccccc2n1`, the Potency was over 11.4 µM in assay [17] and 0.316 µM (active) in assay [15]. Besides, the activity change, negative = inhibition in [19] was 28.9%. In addition, in assay [20], the molecule was classed as inactive.

As to `Cn1cc(-c2nc3cnc(N4CCNCC4)nc3n(CCc3ccccc3)c2=O)c2ccccc21`, the Potency was over 11.4 µM in assay [17] and 15.8 µM (active) in assay [15]. Moreover, the Potency result in [16] is “inactive”. In [18], the result was inactive.

Regarding `COc1ccc2nc(N)sc2c1`, in assay [18], the outcome was inactive.

On to `CN(C)C(=O)c1ccc(-c2cc(NCc3ccccc3)ncn2)cc1`, for which the Potency in assay [17] was over 11.4 µM; in [15], 12.6 µM (active). In addition, the activity change, negative = inhibition in assay [19] was -9.2%. The outcome in assay [20] was inactive. For the same molecule, the Potency result in [16] is “inactive”.
